# Results from PubChem BioAssay (Tox21).
# Inconclusive results are not listed. Entries that show only a call come without a potency. Values without a mark were called inactive. Active and inactive are the calls of the source. Unless noted, calls follow the shape of the dose curve; as a rule, active = well fitted curve in the direction sought with a large enough effect in the repeat runs; inconclusive = weak or mixed curves; inactive = no such curve, though single readings can be large; an effect the other way counts as inactive or inconclusive.
# Tests used:
# [1] = qHTS assay to identify small molecule that activate the aryl hydrocarbon receptor (AhR) signaling pathway - cell viability counter screen (AID 743086);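 also: HepG2 liver cells carrying the AhR DRE luciferase reporter; series mostly up to about 70 µM; nearly all actives have a fitted effect of over 45% in size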
# Summary of the method: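 Cytotoxicity counter screen: CellTiter-Fluor signal (30 min, 37 C) in 4000 HepG2 cells/well carrying the DRE-luciferase reporter, following 24 h compound exposure at 37 C.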
# [2] = qHTS assay for small molecule agonists of the antioxidant response element (ARE) signaling pathway (AID 743202; active = well fitted activation curve with a large enough effect in the signal ratio in the repeat runs, not every such curve was filed as active; the % refers to the signal ratio; also: potency is read from the fitted curve at half-maximal effect)
# Summary of the method: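 After 16 hours of compound treatment at 37 C, HepG2 cells with a stably integrated ARE-driven beta-lactamase reporter were loaded 2 hours at room temperature with LiveBLAzer B/G FRET substrate and fluorescence intensity measured.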
# [3] = qHTS assay to identify small molecule agonists of the peroxisome proliferator-activated receptor delta (PPARd) signaling pathway - cell viability counter screen (AID 743211); also: nearly all actives have a fitted effect of over 55% in size
# Summary of the method: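 PPARd-bla HEK293H cells (UAS-beta-lactamase reporter) were treated with compounds for 17 h at 37 C. Viability was then read in the same wells by CellTiter-Glo luminescence after 30 min at room temperature.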
# [4] = target: Peroxisome proliferator-activated receptor gamma (Homo sapiens) (UniProt P37231); assay: qHTS assay to identify small molecule agonists of the peroxisome proliferator-activated receptor gamma (PPARg) signaling pathway (AID 743094; active = well fitted activation curve with a large enough effect in the signal ratio in the repeat runs, not every such curve was filed as active; the % refers to the signal ratio)
# Chain of Peroxisome proliferator-activated receptor gamma (Homo sapiens) (P37231 whole entry, looked up): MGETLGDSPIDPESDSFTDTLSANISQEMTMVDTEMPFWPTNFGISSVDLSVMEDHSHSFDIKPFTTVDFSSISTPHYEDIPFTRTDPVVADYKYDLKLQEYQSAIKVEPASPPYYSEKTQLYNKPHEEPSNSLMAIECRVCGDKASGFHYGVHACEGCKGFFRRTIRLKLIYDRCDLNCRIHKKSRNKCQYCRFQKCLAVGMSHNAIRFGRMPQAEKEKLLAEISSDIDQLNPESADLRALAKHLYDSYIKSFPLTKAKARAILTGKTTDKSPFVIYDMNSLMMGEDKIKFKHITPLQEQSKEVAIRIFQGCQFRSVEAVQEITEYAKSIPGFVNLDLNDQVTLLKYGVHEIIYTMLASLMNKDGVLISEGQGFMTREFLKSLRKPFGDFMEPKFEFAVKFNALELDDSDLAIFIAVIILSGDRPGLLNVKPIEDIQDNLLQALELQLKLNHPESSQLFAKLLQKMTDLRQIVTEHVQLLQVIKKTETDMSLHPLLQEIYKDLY
# Summary of the method: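 Cells from the PPARg UAS-bla HEK293H line are plated and incubated 5 h at 37C. Compounds in DMSO are pinned in and left 17 h at 37C. LiveBLAzer B/G substrate is then added for 1 h at room temperature before fluorescence is measured.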
# [5] = qHTS assay to identify small molecule antagonists of the peroxisome proliferator-activated receptor gamma (PPARg) signaling pathway - cell viability counter screen (AID 743194); also: nearly all actives have a fitted effect of over 55% in size; also: potency is read from the fitted curve at half-maximal effect
# Summary of the method: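 Viability was measured as CellTiter-Glo luminescence in GeneBLAzer PPARg UAS-bla HEK293H cells. These cells had been exposed 17 h at 37 C to compounds together with rosiglitazone at 50 nM final, with the beta-lactamase readout taken in the same wells.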
# [6] = qHTS assay for small molecule agonists of the antioxidant response element (ARE) signaling pathway - cell viability counter screen (AID 743203; calls by dose curve; also: nearly all actives have a fitted effect of over 55% in size; also: potency is read from the fitted curve at half-maximal effect)
# Summary of the method: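 Cytotoxicity was tested in parallel with the ARE reporter screen. ARE-bla HepG2 cells were exposed to compounds for 16 hrs, and viability was taken from CellTiter-Glo luminescence.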
# [7] = qHTS assay for small molecule activators of the heat shock response signaling pathway (AID 743210; active = well fitted activation curve with a large enough effect in the signal ratio in the repeat runs, with a control signal flat, not every such curve was filed as active; the % refers to the signal ratio; also: series mostly up to about 63 µM)
# Summary of the method: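 Compound exposure lasted 5 h at 37 C in HeLa cells carrying a heat-shock-element-driven beta-lactamase reporter. Read-out: fluorescence intensity after 2.5 h room-temperature loading with LiveBLAzer B/G FRET substrate.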
# [8] = qHTS assay for small molecule activators of the heat shock response signaling pathway - cell viability counter screen (AID 743209); also: nearly all actives have a fitted effect of over 50% in size
# Summary of the method: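 Cytotoxicity counter screen run in parallel with the HSE beta-lactamase reporter, using the same wells. HeLa HSE-bla cells received compound for 5 h at 37 C; ATP-based CellTiter-Glo luminescence was measured after 30 min at room temperature.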
# [9] = target: Peroxisome proliferator-activated receptor gamma (Homo sapiens) (UniProt P37231); assay: qHTS assay to identify small molecule antagonists of the peroxisome proliferator-activated receptor gamma (PPARg) signaling pathway (AID 743191; calls by dose curve; also: nearly all actives have a fitted effect of over 30% in size; also: potency is read from the fitted curve at half-maximal effect; as to ratio activity, negative = inhibition: series mostly up to about 63 µM)
# Summary of the method: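 Beta-lactamase reporter under UAS control in HEK293H PPARg-bla cells; compound treatment 17 h at 37C. Read-out: fluorescence intensity after 1 h room-temperature incubation with LiveBLAzer B/G FRET substrate.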
smiles,measurement,setting,value
CCCCCCCC(=O)Oc1c(Br)cc(C#N)cc1Br,Potency,[1],inactive
same,Potency,[2],inactive
same,Potency,[3],inactive
BrC(Br)C(Br)Br,Potency,[1],inactive
same,outcome,[4],inactive
same,Potency,[5],inactive
same,Potency,[2],inactive
same,Potency,[6],inactive
same,Potency,[7],inactive
same,Potency,[3],inactive
CC(CN(CCN(CC(C)OCCO)CC(C)OCCO)CC(C)OCCO)OCCO (centres undefined),Potency,[1],inactive
same,outcome,[4],inactive
same,Potency,[5],37.5 µM (active)
same,Potency,[6],33.1 µM (active)
same,Potency,[8],inactive
same,Potency,[7],inactive
same,Potency,[3],inactive
CCN(CC)CC(=O)Nc1c(C)cccc1C(=O)OC,Potency,[5],inactive
same,Potency,[2],inactive
same,Potency,[6],inactive
same,Potency,[8],inactive
same,Potency,[7],inactive
same,Potency,[3],inactive
COC(=O)C1=C(C)NC(C)=C(C(=O)OC(C)(C)CN(C)CCC(c2ccccc2)c2ccccc2)C1c1cccc([N+](=O)[O-])c1 (centres undefined),outcome,[4],inactive
same,Potency,[5],inactive
same,Potency,[6],inactive
same,Potency,[8],inactive
same,Potency,[7],inactive
same,Potency,[3],inactive
O=C(Nc1ccc(C(=O)O)c(O)c1)c1ccccc1,Potency,[1],inactive
same,outcome,[4],inactive
same,Potency,[5],inactive
same,Potency,[2],inactive
same,Potency,[6],inactive
same,Potency,[8],inactive
same,Potency,[7],inactive
same,Potency,[3],inactive
Cc1oc(=O)oc1COC(=O)[C@@H]1N2C(=O)[C@@H](NC(=O)[C@H](N)c3ccccc3)[C@H]2SC1(C)C,Potency,[9],inactive
same,Potency,[5],inactive
same,Potency,[2],inactive
same,Potency,[6],inactive
same,Potency,[8],inactive
same,Potency,[7],inactive
same,Potency,[3],inactive
CCN(CC)c1cccc(O)c1,Potency,[1],inactive
same,outcome,[4],inactive
same,Potency,[5],inactive
same,Potency,[6],inactive
same,Potency,[8],inactive
same,Potency,[7],inactive
same,Potency,[3],inactive
O=C(O)c1cccc(Oc2ccccc2)c1,Potency,[1],inactive
same,Potency,[9],inactive
same,Potency,[5],inactive
same,Potency,[2],inactive
same,Potency,[6],inactive
same,Potency,[8],inactive
same,Potency,[7],inactive
same,Potency,[3],inactive
CCCCCCCC/C=C/C(=O)O,Potency,[5],inactive
same,Potency,[2],inactive
same,Potency,[8],inactive
same,Potency,[7],inactive
same,Potency,[3],inactive
Oc1cccc2[nH]ccc12,Potency,[9],inactive
same,Potency,[5],inactive
same,Potency,[6],inactive
same,Potency,[8],inactive
same,Potency,[7],inactive
same,Potency,[3],inactive
O=S(=O)(O)CO,outcome,[4],inactive
same,Potency,[9],inactive
same,Potency,[2],inactive
same,Potency,[6],inactive
same,Potency,[7],inactive
same,Potency,[3],inactive
COc1ccc(/C=C/C(=O)c2ccc(OC)cc2OC)cc1,outcome,[4],inactive
same,Potency,[9],9.44 µM (active)
same,Potency,[6],inactive
same,Potency,[8],inactive
same,Potency,[3],inactive
Cc1cc(CCCOc2c(C)cc(-c3noc(C(F)(F)F)n3)cc2C)on1,Potency,[5],inactive
same,Potency,[6],inactive
same,Potency,[7],inactive
same,Potency,[3],inactive
CCNc1nc(N)nc(Cl)n1,Potency,[1],inactive
same,Potency,[5],inactive
same,Potency,[2],inactive
same,Potency,[6],inactive
same,Potency,[8],inactive
same,Potency,[7],inactive
same,Potency,[3],inactive
CCCCCCC(O)CCCCCCCCCCC(=O)OC (centres undefined),Potency,[2],inactive
same,Potency,[6],inactive
same,Potency,[8],inactive
same,Potency,[3],inactive
CC(CCc1ccc(O)cc1)NCCc1ccc(O)c(O)c1 (centres undefined),Potency,[5],inactive
same,Potency,[6],inactive
same,Potency,[7],inactive
same,Potency,[3],inactive
CC(=O)N[C@@H](Cc1ccc(O)cc1)C(=O)O,Potency,[1],inactive
same,Potency,[2],inactive
same,Potency,[6],inactive
same,Potency,[8],inactive
same,Potency,[7],inactive
same,Potency,[3],inactive
SCCc1cnccn1,Potency,[1],inactive
same,Potency,[9],inactive
same,Potency,[5],inactive
same,Potency,[6],inactive
CCOc1ncc(F)c(=O)[nH]1,Potency,[9],inactive
same,Potency,[2],inactive
same,Potency,[6],inactive
same,Potency,[8],inactive
same,Potency,[3],inactive
COC(=O)Nc1nc2ccc(C(=O)C3CC3)cc2[nH]1,Potency,[2],inactive
same,Potency,[8],inactive
same,Potency,[3],inactive
O=[N+]([O-])c1ccc2ncccc2c1,Potency,[1],inactive
same,outcome,[4],inactive
same,Potency,[5],inactive
same,Potency,[2],inactive
same,Potency,[6],inactive
same,Potency,[8],inactive
same,Potency,[7],inactive
same,Potency,[3],inactive
O=C1OC(=O)c2c(Br)c(Br)c(Br)c(Br)c21,Potency,[1],inactive
same,outcome,[4],inactive
same,Potency,[5],inactive
same,Potency,[6],inactive
same,Potency,[8],inactive
same,Potency,[7],inactive
same,Potency,[3],inactive
CCOC(=O)c1ccc(NC(=O)CN2CCCCC2)cc1,Potency,[1],inactive
same,Potency,[5],inactive
same,Potency,[6],inactive
same,Potency,[8],inactive
same,Potency,[7],inactive
same,Potency,[3],inactive
C=C(C)c1ccccc1,Potency,[1],inactive
same,Potency,[5],inactive
same,Potency,[2],inactive
same,Potency,[6],inactive
same,Potency,[8],inactive
same,Potency,[7],inactive
same,Potency,[3],inactive
CCOC(=O)N1CCC(Nc2ccc(Cl)cc2N)CC1,Potency,[5],inactive
same,Potency,[2],7.5 µM (active)
same,Potency,[6],inactive
same,Potency,[8],inactive
same,Potency,[3],inactive
CCC(Cl)CC(Cl)C(Cl)C(Cl)C(Cl)C(C)Cl (centres undefined),outcome,[4],inactive
same,"ratio activity, negative = inhibition",[9],-28.9% [at 13.2 µM]
same,"activity change, negative = cytotoxicity",[5],-22.8% [at 13.2 µM]
same,activation,[2],7.21% [at 18.1 µM]
same,"viability change, negative = cytotoxic",[6],-17% [at 18.1 µM]
same,"activity change, negative = cytotoxicity",[8],2.25% [at 13.2 µM]
same,"activity change, negative = cytotoxicity",[3],-18.5% [at 13.2 µM]
Cc1ccc(NC(=O)N(C)C)cc1NC(=O)N(C)C,Potency,[1],inactive
same,outcome,[4],inactive
same,Potency,[5],inactive
same,Potency,[2],inactive
same,Potency,[6],inactive
same,Potency,[8],inactive
same,Potency,[7],inactive
same,Potency,[3],inactive
Nc1nc(-c2ccc([N+](=O)[O-])cc2)cs1,outcome,[4],inactive
same,Potency,[9],inactive
same,Potency,[5],inactive
same,Potency,[6],inactive
same,Potency,[8],inactive
same,Potency,[7],inactive
same,Potency,[3],inactive
Cc1ccccc1S(N)(=O)=O,Potency,[1],inactive
same,Potency,[5],inactive
same,Potency,[6],inactive
same,Potency,[8],inactive
same,Potency,[7],inactive
same,Potency,[3],inactive
